# SW480 rerep = inducers of DNA re-replication in SW480 colon cancer cells; SW480 DNA re-replication, Hoechst DNA content imaging, 48 h; Potency, µM (highest dose often 46.1 µM), for the others: top-dose re-replication activation, usual class: activators; 1.8% of 340,000 active; AID 624297; also: % of control where 0% means no effect; nearly all actives have a fitted effect of over 55% in size
#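 SW480 cells exposed to compounds for 48 hr at 37 C, 5% CO2, then Hoechst-stained 40 min. Nuclear DNA content imaged by fluorescence scanning (405 nm excitation, 500-530 nm emission); re-replication scored as increased high-intensity nuclei.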
# ELG1 repair inh = inhibitors of ELG1-dependent DNA repair in HEK293T cells; HEK293T ELG1-luciferase reporter, luminescence, 16 h; DNA damage induced by 5-fluorouridine; Potency, µM (titrated, usually from 46.1 µM), without a hit: at the top dose activity change, negative = inhibition, usual class: inhibitors; 2.3% of 330,000 active; AID 504467; also: % is scaled to controls: 0 for no effect and ±100 for the full control effect; nearly all actives have a fitted effect of over 55% in size
#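 Overnight (16 hr) co-exposure of 2,000 cells/well to 5-fluorouridine and compound at 37 °C preceded detection. Luciferase was quantified via ONE-Glo luminescence; loss of signal denotes inhibition.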
# MCF10A rereplic = induces DNA re-replication in MCF 10a normal breast cells; MCF 10A DNA re-replication, Hoechst nuclear intensity, 48 h; Potency, µM (titrated, usually from 46.1 µM), without a hit: top-dose activity, positive = re-replication, hits mostly activators; 2.9% of 350,000 active; also: % of control where 0% means no effect; nearly all actives have a fitted effect of over 50% in size
# KB-V1 MDR tox = KB-V1 MDR subline cytotoxicity | KB-V1 MDR cells viability, CellTiter-Glo, 72 h | Potency, µM (doses to about 46.1 µM), hits mostly cytotoxic | 3.4% of 400,000 active | AID 1347076; also: % is scaled to controls: 0 for no effect and ±100 for the full control effect; nearly all actives have a fitted effect of over 60% in size
#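 Cytotoxicity toward P-gp-expressing KB-V1 cells was determined as loss of CellTiter-Glo luminescence after 72 h at 37 degrees C. Compounds were tested in quantitative HTS format across a concentration range, with curves fitted to normalized data.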
# KB-3-1 cytotox = KB-3-1 parental cell cytotoxicity; KB-3-1 viability, CellTiter-Glo ATP luminescence, 72 h; Potency, µM (titrated, usually from 46.1 µM), actives largely listed as cytotoxic; 1.4% of 400,000 active; AID 1347075; also: % is scaled to controls: 0 for no effect and ±100 for the full control effect; nearly all actives have a fitted effect of over 60% in size
#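 Here the drug-naive KB-3-1 line serves as comparator for MDR sub-line selectivity; cells received compound titrations, 72 h at 37 °C, then CellTiter-Glo readout.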
# Starred values were filed as active, the others as inactive; i = inactive; ? = inconclusive; · = no result shown; ! = not active in a repeat; [ ] = remark or other dose. Hits are enriched below; roughly 8.2% of the tested compounds scored in any of these assays. Calls follow the shape of the dose curve; as a rule, active = well fitted curve in the direction sought with a large enough effect; inconclusive = small, poorly fitted or top-dose-only effect, or another doubt; inactive = no such curve, though single readings can be large; an effect the other way counts as inactive or inconclusive. Potency is read from the fitted curve at half-maximal effect.
SMILES,SW480 rerep,ELG1 repair inh,MCF10A rereplic,KB-V1 MDR tox,KB-3-1 cytotox
COc1ccc(-c2nnc(SCC(=O)c3[nH]c(C)c(C(C)=O)c3C)o2)cc1,5%,?,4%,?,i
COc1ccc(CCNC(=O)c2cnn3c2NC(=C2CC2)C=C3C(F)F)cc1OC,·,·,·,i,?
O=c1[nH]c2cc(C(F)(F)F)c(N3CCOCC3)cc2n(CP(=O)(O)O)c1=O,-1%,·,1%,·,·
CC1CN(S(=O)(=O)c2cccc(C(=O)NCCc3ccc(S(N)(=O)=O)cc3)c2)CC(C)O1 (stereo unspecified),4%,-21%,4%,i,i
COc1cccc(NC(=O)NCc2ccc3c(c2)CCN3C(=O)c2ccccc2)c1,·,·,·,?,i
COc1ccc(CNC(=O)Nc2ccc3c(c2)c(=O)n(C)n3Cc2cccc(C(F)(F)F)c2)cc1,·,·,·,i,i
COc1cc(NC(=O)C(C)C)ccc1NC(=O)c1cc2ccccc2o1,-7%,?,-1%,i,i
Cc1ccccc1Oc1ccc2c(c1)[C@@H]1C[C@H]3[C@@H](C(=O)N1CC2)[C@H](C)ON3C,8%,·,14%,i,i
CC(=O)c1cccc(-c2csc3ncnc(Sc4nnnn4C)c23)c1,·,·,·,i,i
CCn1c(=O)c([N+](=O)[O-])c(Cl)c2ccccc21,8.2µM*,-1%,26%,i,?
CCOC(=O)[C@H](C)N1[C@H](C)[C@H](c2ccccc2)Oc2ccc(Cl)cc2S1(=O)=O,-4%,·,-3%,i,i
CCOC(=O)C1=C(C)NC2=C(C(=O)CC(c3cccs3)C2)C1c1cccs1 (stereo unspecified),?,?,20µM*,15µM*,5.8µM*
CCC(c1nnnn1-c1ccc2c(c1)OCCO2)N1CCN(C(=O)C2CCCO2)CC1 (stereo unspecified),·,·,·,i,i
COC(=O)c1ccc(C(=O)OC)c(NC(=O)c2cnn3c(C(F)F)cc(-c4ccc(C)cc4)nc23)c1,·,·,·,i,i
Cc1nn(Cc2cccc(C(=O)N3N=C(C(F)F)CC3(O)C(F)F)c2)c(C)c1[N+](=O)[O-] (stereo unspecified),-4%,?,?,8.2µM*,i
CCOc1ccc(S(=O)(=O)NCC(=O)OCc2nnc(-c3ccccc3)o2)cc1,-12%,16%,-2%,i,i
Cc1ccc(NC(=O)c2ccc([N+](=O)[O-])o2)cc1C,?,?,9.2µM*,i,18µM*
Cc1ccc(CS(=O)(=O)c2ccc(C(=O)N3CCN(c4ccccn4)CC3)cc2[N+](=O)[O-])cc1,15%,15µM*,29%,?,i
COCC(C)NC(=O)c1cccc([N+](=O)[O-])c1 (stereo unspecified),-16%,-11%,-8%,i,i
CN(c1ccc(OCC(=O)Nc2nc3ccccc3s2)cc1)S(=O)(=O)c1ccccc1,-10%,8.2µM*,7%,?,i
COc1ccc2[nH]c3c(c2c1)CCNC3=O,-8%,·,6%,?,?
COc1ccc2nc(NC(=O)C3CCCN(S(=O)(=O)c4cccc5nonc45)C3)sc2c1 (stereo unspecified),27%,26µM*,-2%,i,i
CCOc1ccc2cc(/C=C/C(=O)c3ccco3)c(Cl)nc2c1,16µM*,?,5.8µM*,?,?
CCCCOC(=O)c1ccc(NC(=O)c2ccoc2C)cc1,-2%,-3%,?,10µM*,i
Nc1ccc(N2CCCC2)c(S(=O)(=O)Nc2cccc(C(F)(F)F)c2)c1,2%,-2%,10%,i,i
SMILES,SW480 rerep,ELG1 repair inh,MCF10A rereplic,KB-V1 MDR tox,KB-3-1 cytotox
Cc1nn(Cc2cccc(C(=O)Nn3cc([N+](=O)[O-])cn3)c2)c(C)c1[N+](=O)[O-],-81%,-1%,?,?,i
CCN(c1ccccc1)S(=O)(=O)c1cc2c3c(c1)CCN3C(=O)CC2,·,6%,·,·,·
O=S(=O)(CS(=O)(=O)c1ccccc1)c1ccccc1,-10%,·,-14%,i,?
Nc1nc(CCl)nc(Nc2ccccc2)n1,6.5µM*,-16%,?,?,?
CCCSc1nsc(NC(=O)C(c2ccccc2)c2ccccc2)n1,?,?,?,?,26µM*
Cc1cccc(CS(=O)(=O)c2ncc(Cl)c(C(=O)Nc3nnc(C(C)C)s3)n2)c1,?,?,?,16µM*,16µM*
CCOc1ccc(C(c2c(NC(=O)c3ccccc3)sc(C)c2C)N2CCN(CCO)CC2)cc1 (stereo unspecified),3.7µM*,-6%,?,?,?
COC(=O)c1ccc(C(=O)OC)c(NC(=S)N2CCCC(C)C2)c1 (stereo unspecified),?,4%,-91%,18µM*,i
CCCCn1c(N)c(N(CC(C)C)C(=O)c2cc(C)oc2C)c(=O)[nH]c1=O,-31%,0%,3%,?,?
CC(=O)Nc1ccc(C(C#N)=Cc2ccc(N(C)CCC#N)cc2)cc1,·,·,·,?,i
C[N+]1(CC(=O)c2ccc(F)cc2)CCc2ccccc2C1 (stereo unspecified),·,·,·,i,i
O=C(CCc1ccccc1)NC(=S)Nc1cccc(Br)c1,0%,16%,16µM*,i,i
CCn1nc(NC(=O)c2ccco2)c2cc3ccccc3nc21,?,?,21µM*,?,i
CC1(c2cccc(Br)c2)NC(=O)N(CC(=O)c2ccc3c(c2)OCO3)C1=O (stereo unspecified),·,·,·,i,i
O=C(/C=C/c1cccs1)NC(=S)NNC(=O)c1ccccc1O,?,?,?,i,2.6µM*

# Screening data (PubChem)
